Experimental data from PubChem BioAssay (Tox21).
“And” between values parts separate entries of the source, which are not always exact repeats. Equal values may be shown once. Results filed as inconclusive are left out. Where a call stands in place of a potency, no number is given. The source holds several records for some structures; these can differ, active in one and inactive in another. The source made the active and inactive calls. Calls come from the whole dose curve; as a rule, active = well fitted cell-killing curve with a large enough effect in the repeat runs; inconclusive = weak or mixed curves; inactive = flat fitted curve, though single readings scatter.

Assay: qHTS assay to identify small molecule antagonists of the estrogen related receptor (ERR) signaling pathway from Tox21 library - cell viability counter screen (AID 1224834); note: nearly all actives have a fitted effect of over 30% in size
Conditions: ERR reporter cells viability, CellTiter-Fluor, 17.5 h; series mostly up to 92.4 µM; viability change, negative = cytotoxic: at the top concentration
Outline: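 After 17.5 h of compound exposure at 37 C, ERR cells are incubated with CellTiter-Fluor for 30 min and fluorescence intensity serves as the viability measure.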
Potency is the fitted concentration of half-maximal effect.

| SMILES | Potency | viability change, negative = cytotoxic |
| --- | --- | --- |
| Cc1cc(NS(=O)(=O)c2ccc(N)cc2)no1 | inactive | – |
| O=C1N=C(O)CN1/N=C/c1ccc(-c2ccc([N+](=O)[O-])cc2)o1 | 43.3 µM (active) and 26.6 µM (active) | – |
| Nc1cc(-c2ccncc2)c[nH]c1=O | inactive | – |
| CC(C)(N=C=O)c1cccc(C(C)(C)N=C=O)c1 | – | 0.125% (inactive) |
| CCCCC/C=C\C/C=C\CCCCCCCC(=O)OC | inactive | – |
| CCCCCCCCCCCCN | inactive and 7.7 µM (active) | – |
| Oc1ccc(OCc2ccccc2)cc1 | – | -1.28% [at 42.5 µM] (inactive) |
| CCC(=O)O | inactive | – |
| CC1CC(OC(=O)c2ccccc2O)CC(C)(C)C1 (stereo unspecified) | inactive | – |
| CC1Cc2ccccc2N1NC(=O)c1ccc(Cl)c(S(N)(=O)=O)c1 (stereo unspecified) | inactive | – |
| O=[N+]([O-])C(CO)(CO)CO | inactive | – |
| CC(C)NCC(O)COc1cccc2ccccc12 (stereo unspecified) | – | -14% (inactive) |
| Nc1c(S(=O)(=O)O)cc(Br)c2c1C(=O)c1ccccc1C2=O | inactive and 24.3 µM (active) | – |
| Cc1cc(O)cc(C)c1Cl | inactive | – |
| Oc1c(Cl)cc(Cl)c(Cl)c1Cl | – | -7.26% (inactive) |
| Cc1cc(Cc2ccc(N)c(C)c2)ccc1N | – | -6.92% (inactive) |
| CC(C)n1c(/C=C/[C@@H](O)C[C@@H](O)CC(=O)O)c(-c2ccc(F)cc2)c2ccccc21 | inactive | – |
| CCCCCCCCCC(=O)O | inactive | – |

| SMILES | Potency | viability change, negative = cytotoxic |
| --- | --- | --- |
| CN(C)c1ccc(C(=N)c2ccc(N(C)C)cc2)cc1 | 24 µM (active) and 20.9 µM (active) | – |
| CC(=O)CCc1ccccc1 | inactive | – |
| O=Nc1ccc(O)cc1 | – | 0.441% (inactive) |
| CC1=C(CC(=O)O)c2cc(F)ccc2/C1=C\c1ccc(S(C)=O)cc1 (stereo unspecified) | inactive | – |
| COC(=O)c1ccccc1O | inactive | – |
| CCOC(=O)/C=C\C(=O)OCC | inactive | – |
| C/C=C(C)/C=C/C=C(C)C | inactive | – |
| Oc1ccc2ccccc2c1 | inactive | – |
| COC(=O)c1ccc(C(=O)OC)cc1 | 24.7 µM (active) and inactive | – |
| Clc1cc(Cl)c(Cl)cc1Cl | inactive | – |
| CC1(C)O[C@@H]2C[C@H]3[C@@H]4C[C@H](F)C5=CC(=O)CC[C@]5(C)[C@H]4[C@@H](O)C[C@]3(C)[C@]2(C(=O)CO)O1 | inactive | – |
| O=C(c1ccc(O)cc1)c1ccc(O)cc1O | – | -12.8% (inactive) |
| CCCCC(CC)COC(=O)CCCCCCCC(=O)OCC(CC)CCCC (stereo unspecified) | 17.2 µM (active) and inactive | – |
| COC(=O)Nc1nc2ccc(Sc3ccccc3)cc2[nH]1 | – | -16.5% (inactive) |
| CC1(C)CC(N=C=O)CC(C)(CN=C=O)C1 (stereo unspecified) | inactive | – |
| NCCc1ccc(O)c(O)c1 | 54.6 µM (active) and inactive | – |
| CC(C)(C)C1CCC(O)CC1 (stereo unspecified) | inactive | – |
| CCCCC(CC)COC(C)=O (stereo unspecified) | inactive | – |
